Bioassay records from PubChem BioAssay.
A selection: hits, their analogues and other compounds. The true share with any hit is near 6.6%.
SW480 rereplic: induces DNA re-replication in SW480 colon adenocarcinoma cells. 1.8% of 340,000 active. SW480 DNA re-replication, Hoechst DNA content imaging, 48 h. Potency, µM (doses to about 46.1 µM), most hits filed as activators; note: nearly all actives have a fitted effect of over 55% in size
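250 cells/well; 23 nL cpd via pin tool; 48 hr, 37 C, 5% CO2; Hoechst 40 min; imager read of total nuclear intensity, ex 405/em 500-530 nm.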
TSG101-PTAP inh: blocks PTAP/TSG101 interaction to inhibit HIV-1 budding; 340,000 tested, under 10 active; Fluorescence polarization, FITC-PTAP peptide / Tsg101 binding; AID 493005; Potency, µM (highest dose often 115 µM), hits mostly inhibitors; Q99816; active = well fitted inhibition curve with a large enough effect in the main read-out, with a control signal flat, not every such curve was filed as active; inconclusive = small, poorly fitted or top-dose-only effect, or effect the other way, or a change in a side signal; inactive = no such curve, though single readings can be large or run the other way
Target sequence (Q99816 whole entry, looked up): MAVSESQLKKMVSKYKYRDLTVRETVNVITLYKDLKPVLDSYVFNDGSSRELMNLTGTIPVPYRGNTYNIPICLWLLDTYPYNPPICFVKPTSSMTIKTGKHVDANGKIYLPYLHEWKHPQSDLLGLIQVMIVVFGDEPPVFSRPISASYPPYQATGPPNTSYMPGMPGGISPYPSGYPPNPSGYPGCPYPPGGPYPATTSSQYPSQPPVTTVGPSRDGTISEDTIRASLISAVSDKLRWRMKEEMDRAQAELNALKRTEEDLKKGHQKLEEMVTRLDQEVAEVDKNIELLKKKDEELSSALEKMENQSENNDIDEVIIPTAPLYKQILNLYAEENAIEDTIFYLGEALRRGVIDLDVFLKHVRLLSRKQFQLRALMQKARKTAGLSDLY
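Compounds were pin-transferred onto Tsg101 binding domain (10 uM final) in HEPES pH 7.5 buffer, then FITC-PTAP peptide was added at 50 nM final. After 20 min at RT, polarization reported peptide displacement across a qHTS concentration series.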
MCF10A rereplic: induces DNA re-replication in MCF 10a normal breast cells; MCF 10A DNA re-replication, Hoechst nuclear intensity, 48 h; Potency, µM (doses to about 46.1 µM), actives largely listed as activators; 2.9% of 350,000 active; AID 624296; note: nearly all actives have a fitted effect of over 50% in size
KB-3-1 tox: kills parental KB-3-1 adenocarcinoma cells; KB-3-1 viability, CellTiter-Glo ATP luminescence, 72 h; Potency, µM (top dose mostly 46.1 µM), most hits filed as cytotoxic; 1.4% of 400,000 active; AID 1347075; note: nearly all actives have a fitted effect of over 60% in size
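Multi-concentration cytotoxicity screen in KB-3-1 cells grown in DMEM lacking phenol red with 10% FBS. After 72 h at 37 °C with compound, ATP-dependent luminescence was recorded.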
RGS4 inhibitor: human RGS4 inhibition. P49798. Transcreener GDP fluorescence polarization, RGS4-accelerated GTP hydrolysis. Potency, µM (doses to about 114 µM), most hits filed as inhibitors. 0.039% of 390,000 active. AID 504845; note: nearly all actives have a fitted effect of over 75% in size
Target sequence (P49798 whole entry, looked up): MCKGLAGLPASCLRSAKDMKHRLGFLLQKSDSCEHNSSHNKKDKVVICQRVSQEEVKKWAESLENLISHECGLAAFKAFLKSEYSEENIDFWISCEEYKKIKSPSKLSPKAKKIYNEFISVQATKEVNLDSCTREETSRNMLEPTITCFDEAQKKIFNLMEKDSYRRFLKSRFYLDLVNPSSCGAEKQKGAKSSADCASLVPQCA
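MLSMR compounds (23 nl, pin-transferred) preincubated 10 min at room temperature with a 500nM (2x) first reagent, then RGS4 at 900nM (2x) plus Transcreener GDP mix added; fluorescence polarization (620/688 nm) read before and after 90 min at 30 °C.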
KB-V1 MDR tox: KB-V1 MDR subline cytotoxicity; KB-V1 MDR cells viability, CellTiter-Glo, 72 h; 3.4% of 400,000 active; Potency, µM (top dose mostly 46.1 µM), most hits filed as cytotoxic; note: nearly all actives have a fitted effect of over 60% in size
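In this primary screen, KB-V1 cells overexpressing P-gp are incubated with library compounds (lowest to highest concentration) for 72 h at 37 degrees C before a luminescent ATP viability read.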
A number is an active result; n = inactive; u = inconclusive; x = no result given; [ ] = dose if it differs, or a comment. Unless noted, calls come from the whole dose curve; as a rule, active = well fitted curve in the direction sought with a large enough effect; inconclusive = small, poorly fitted or top-dose-only effect, or another doubt; inactive = no such curve, though single readings can be large; an effect the other way counts as inactive or inconclusive.

SMILES	SW480 rereplic	TSG101-PTAP inh	MCF10A rereplic	KB-3-1 tox	RGS4 inhibitor	KB-V1 MDR tox
Nc1nc(-c2ccccn2)nc(N)c1Cc1ccccc1F	n	n	u	n	n	u
CCC(C(=O)NC1CCCC1)N(C(=O)Cn1nnc(-c2ccc(C)o2)n1)C(C)(C)C (configuration not stated)	n	n	n	n	n	1.16µM
O=C(Nc1cc(S(=O)(=O)Nc2ccc(Cl)cc2)ccc1N1CCCCC1)c1ccc(F)cc1Cl	u	n	n	16µM	n	u
NC(Cc1ccc(C(F)(F)F)cc1)c1csc(Nc2nncc3ccccc23)n1 (configuration not stated)	x	x	x	u	x	16.4µM
CCOC(=O)c1c(C)[nH]c(C(=O)COC(=O)c2oc3ccc(OC)cc3c2C)c1C	n	n	n	16µM	n[11.4 µM]	10µM
Cc1cccc(NC(=O)c2cnn(-c3ccccc3)c2-n2cccc2)c1C	x	x	x	n	n	n
CN(C)CCCN1c2ccccc2Sc2ccc3ccccc3c21	u	n	u	u	n	18µM
CCC(=O)N1CCc2cc(Br)cc(S(=O)(=O)N(CC)Cc3ccccc3)c21	x	x	x	n	n	n
CC(=O)C1=C(C)N(Cc2ccccc2)C(=O)N[C@H]1CCc1ccccc1	n	n	u	n	n	n
O=C1CCCN1c1ccc(S(=O)(=O)N2CCC(c3ccccc3)CC2)cc1	n	x	n	n	n	2.6µM
O=C1/C(=C\c2ccc3ccccc3c2)CCCc2ccccc21	u	n	5.8µM	5.17µM	n[11.4 µM]	7.31µM
O=C1CCC(c2ccccc2)=NN1	n	n	n	n	n	n
Cc1cccc(-n2ncc3c(NCCN4CCOCC4)ncnc32)c1	n	n	n	n	n[11.4 µM]	n
CC(C)(C)c1ccc(C(=O)N2CCC(=O)N([C@H](COCc3ccccc3)Cc3ccccc3)CC2)cc1	x	x	x	n	x	n
COc1ccccc1C(=O)Nc1ccc(-c2cc(C(F)(F)F)nn2-c2ccccc2)cc1	x	x	x	x	n	x
CC1CCN(c2ccccc2NC(=O)c2ccc([N+](=O)[O-])o2)CC1	n	n	n	n	n	n
CCn1cc(C(=O)NCC(OC)OC)c(=O)c2cc(S(=O)(=O)N3CCCC3)ccc21	n	n	n	n	n	n
CC1CCCC(NCC(O)COC(c2ccc(F)cc2)c2ccc(F)cc2)C1C (configuration not stated)	n	n	u	u	n	18µM
Cc1ccc(-c2cc(-c3ccccc3)nc(Cl)n2)cc1	u	n	n	n	n	n
COc1ccc(S(=O)(=O)N(CC(=O)O)c2ccccn2)cc1	n	n	n	n	n	n
CCCC(C(=O)NC1CCCC1)N(C(=O)Cn1nnc(-c2ccc(C)o2)n1)C1CCCC1 (configuration not stated)	u	n	n	n	n	4.11µM
O=C(c1cc2ccccc2oc1=O)N(Cc1cccs1)Cc1cccs1	n	n	u	n	n	n
COC(=O)c1ccc(C)c(NS(=O)(=O)c2ccc(OC)cc2)c1	0.26µM	n	u	0.73µM	u	1µM
CCC(C)NC(=O)c1cn(CC)c2ccc(S(=O)(=O)N3CCc4ccccc4C3)cc2c1=O (configuration not stated)	x	x	x	n	n	n
OCCCN=C1CCCc2c1[nH]c1ccc(Cl)cc21	n	n	u	9.2µM	n	1.5µM
SMILES	SW480 rereplic	TSG101-PTAP inh	MCF10A rereplic	KB-3-1 tox	RGS4 inhibitor	KB-V1 MDR tox
COc1ccc(Cn2nnnc2C(c2ccccc2)N2CCN(c3ccccc3)CC2)cc1 (configuration not stated)	x	x	x	u	n	u
CCC(=O)N1CCc2cc(CNS(=O)(=O)c3ccc(CC(C)C)cc3)ccc21	x	x	x	x	n	x
O=C(Nc1nccs1)c1ccc(COc2ccc(Cl)cc2)o1	n	n	n	n	n	u
O=C(Nc1cccc(S(=O)(=O)NCc2ccco2)c1)c1cc(-c2ccc(F)cc2)nc2ccccc12	u	n	n	u	n	u
CCCn1c(NCc2ccccc2NS(=O)(=O)c2ccc(C)cc2)nc2ccccc21	u	n	10µM	u	u	16µM
O=S(=O)(c1ccc(N2CC=C(c3ccccc3)CC2)nc1)N1CCCC1	u	n	23µM	u	n	8.2µM
COc1ccc(C)cc1NC(=O)CSc1nnc(-c2ccccn2)n1Cc1ccco1	n	n	n	n	n	11.6µM
Cc1ccc2nc(SCC(=O)c3ccc(Cl)s3)[nH]c2c1	n	n	n	n	n	13µM
CCC1=Nc2cc(C(=O)NCCN3CCOCC3)ccc2Sc2ccc(Br)cc21	n	n	n	n	n	n
COc1cc2sc3ccc(C#CC4(O)CCCCC4)cc3c(=O)c2cc1OC	u	n	9.2µM	n	n	n
FC(F)Sc1ccc(N=C2NN=C(c3ccc4c(c3)OCCO4)CS2)cc1	11.6µM	n	u	u	n	u
COc1ccc(NC(=O)/C(Cl)=C(/Cl)S(=O)Cc2ccccc2Cl)cn1 (configuration not stated)	u	n	1.03µM	18.4µM	n	u
COCC(=O)Nc1sc2c(c1C(=O)OC)CCCC2	n	n	n[0.0737 µM]	n	n	n
O=C(Nc1cccc(Cl)c1Cl)c1csc([C@@H]2O[C@H](CO)[C@H](O)[C@H](O)[C@H]2O)n1	x	x	x	n	x	u
O=C(Nc1ccc(F)cc1)c1sccc1SCc1cccc(C(F)(F)F)c1	n	n	u	n	n	u
Cn1ccc2cc(S(=O)(=O)N3CCCN(C(=O)Nc4ccccc4Br)CC3)ccc21	x	x	x	n	n	n
Cc1ccc(/C(N)=N/OC(=O)CCc2ccccc2)cc1	n	n	7.3µM	n	n	n
Cc1ccccc1-n1c(SCC(=O)NCc2cccs2)nc2ccccc2c1=O	n	n	n	n	n	5.8µM
O=C(Nc1ccc(N2CCCC2)c(Cl)c1)c1ccc([N+](=O)[O-])o1	n	n	2.91µM	u	n	u
Cc1ccc(-n2ncc3c(NCCCN(C)C)ncnc32)cc1Cl	x	x	x	n	n	n
Cc1ccc2nc(SCC(=O)c3ccc4c(c3)OCO4)[nH]c2c1	n	n	n	n	n	n
COc1ccc(C2N=C(Nc3nc4ccccc4o3)NC3=C2C(=O)CC(C)(C)C3)cc1 (configuration not stated)	x	x	x	u	n	n
O=C(CN(Cc1ccc(Br)cc1)S(=O)(=O)c1ccccc1)NCc1cccnc1	n	n	u	x	n	x
Cc1nc(SCC(=O)Nc2ccccn2)n[nH]1	n[1.84 µM]	n	n	n	n	n
